# PubChem BioAssay AID431 (Sanford-Burnham Center for Chemical Genomics, 2006)
# Screen size: about 63,000 compounds; about 1,100 (1.7%) were called active.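 How the source made its calls: active means compounds whose percent cytotoxicity in the single-dose primary screen, scaled between solvent and toxic-drug controls, exceeds 50; inactive means the rest.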 The entries come from a sample that favours actives as a whole. Entries with a potency or affinity are not part of this list.
# Assay: viability loss of HPDE-C7K cells – cell-based, fluorescence, HTS, primary screen (AID 431);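 further: 0% = DMSO solvent wells and 100% = doxorubicin-treated wells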
# Conditions: HPDE-C7K KRASV12 cells, Alamar Blue viability, 48 h; at 10 µM; active compounds read high
row,Structure (SMILES),cytotoxicity
1,CCCCn1c(=O)c(C(=O)Nc2cnccn2)c(O)c2ccccc21,51.5% (active)
2,O=P(OCC(F)(F)C(F)F)(N1CCOCC1)N1CCOCC1,-6.6% (inactive)
3,Cc1ccc2c(c1)CC1(CN2C)C(=O)NC(=O)N(CCC2=CCCCC2)C1=O (stereo not given),5.2% (inactive)
4,CC1SC2(CN3CCC2CC3)NC1=O (stereo not given),-32% (inactive)
5,CC(C)(C)OC(=O)c1c(N)n(Cc2ccco2)c2nc3ccccc3nc12,56.1% (active)
6,Cc1ccc2c(c1)C(c1ccccc1)NCC(=O)N2 (stereo not given),2.7% (inactive)
7,Cc1oc(-c2ccc(Cl)cc2)nc1CS(=O)CC(=O)N1CCC2(CC1)OCCO2 (stereo not given),-19.8% (inactive)
8,CC(C)CCn1c(N)c(C(=O)OCC2CCCO2)c2nc3ccccc3nc21 (stereo not given),51.5% (active)
9,O=c1[nH]c(=O)n(Cc2ccccc2)c(O)c1C=NCCN1CCNCC1,-15% (inactive)
10,CCC(=NCCC1=CCCCC1)c1c(O)[nH]c(=O)[nH]c1=O,22.3% (inactive)
11,CCCCCCn1c(=O)c(C(=O)Nc2ccncc2)c(O)c2ccccc21,46.4% (inactive)
12,O=c1c2ccccc2nc(CSc2ncnc3nc[nH]c23)n1-c1ccccc1,64.8% (active)
13,COC(=O)c1ccc(COc2cc(C)cc3oc(=O)c4c(c23)CCCC4)o1,4.3% (inactive)
14,Cc1ccc2c(c1)CC1(CN2C)C(=O)NC(=O)N(c2ccccc2C)C1=O (stereo not given),8.7% (inactive)
15,Nc1c(C(=O)NCc2ccco2)c2nc3ccccc3nc2n1Cc1ccc(F)cc1,95.8% (active)
16,CCn1nc(-c2ccccc2)nc2c(=O)n(C)c(=O)nc1-2,123% (active)
17,C=CCn1c(O)c(C(C)=NCCN2CCOCC2)c(=O)[nH]c1=O,3.7% (inactive)
18,CCCCc1nc(N2CCNCC2)c(C#N)c2c1CSC(C)(C)C2,71.5% (active)
19,CN=C(SCc1cc2c(cc1Cl)OCO2)c1c(O)n(C)c(=O)n(C)c1=O,-13.4% (inactive)
20,CCCCCn1c(=O)c(C(=O)NCc2ccncc2)c(O)c2ccccc21,33.3% (inactive)
21,CCN(CC)C(=O)c1ccc(NC(=O)Cn2nc(C)c3ccccc3c2=O)cc1,-7.8% (inactive)
22,CCCCCn1c(=O)c(C(=O)Nc2ccncc2)c(O)c2ccccc21,73.1% (active)
23,CC(C)C(=O)N1CCN(CCN=Cc2c(O)n(C)c(=O)n(C)c2=O)CC1,0.5% (inactive)
24,OC1(c2ccccc2F)CC2CCC(C1)N2CCN1CCOCC1 (stereo not given),-1.8% (inactive)

row,Structure (SMILES),cytotoxicity
1,COc1ccc(Cn2c(N)c(C(=O)NCc3ccco3)c3nc4ccccc4nc32)cc1OC,3.1% (inactive)
2,CCOC(=O)c1c(N)n(CCN2CCCCC2)c2nc3ccccc3nc12,1.7% (inactive)
3,CCCCCn1c(N)c(C(=O)NCCN2CCOCC2)c2nc3ccccc3nc21,6.4% (inactive)
4,CCCCc1ccc2[nH]cc(CCN)c2c1,89.6% (active)
5,CCCCNC(=O)c1c(N)n(CCCOC)c2nc3ccccc3nc12,47.2% (inactive)
6,C=CCN1C(=O)C2(C(C(=O)OCC)=C(N)Oc3ccccc32)C2=C1CCCC2=O (stereo not given),-6.6% (inactive)
7,CCOc1ccc(C2SCC(=O)Nc3c2c(=O)[nH]n3C2CCCCCC2)cc1 (stereo not given),-11.1% (inactive)
8,COc1ccc(C2NCc3ccc4c(c3-n3cccc32)OCO4)cc1O (stereo not given),59.8% (active)
9,Cc1nc2c(-c3ccc(F)cc3)c(C)nn2c(C)c1CCC(=O)N1CCC2(CC1)OCCO2,9.4% (inactive)
10,CN(C)CCc1nc2ccccc2c(=O)n1-c1ccccc1,11.7% (inactive)
11,Cn1c(O)c(C=NCCOc2ccc(Cl)cc2)c(=O)n(C)c1=O,-12.3% (inactive)
12,CC(C)CC1C(C#N)=C(N)Oc2c1c(=O)oc1ccccc21 (stereo not given),8.9% (inactive)
13,CCCCn1c(O)c(C(CC)=Nc2cccc(C(=O)O)c2)c(=O)[nH]c1=O,-13.6% (inactive)
14,CC(C)OC(=O)c1c(N)n(Cc2ccco2)c2nc3ccccc3nc12,-9% (inactive)
15,C[C@@]1(CO)[C@H](O)CC[C@@]2(C)[C@H]1CC[C@H]1C[C@@H]3C[C@@]12CC[C@]3(O)CO,69.7% (active)
16,CC(C)[C@@]1(NC(=O)[C@@H]2C=C3c4cccc5[nH]cc(c45)C[C@H]3N(C)C2)O[C@@]2(O)[C@@H]3CCCN3C(=O)[C@H](Cc3ccccc3)N2C1=O,29.5% (inactive)
17,O=C(Nc1ccc(OC(=O)N2CCCC2)cc1)N1CCOCC1,-8.6% (inactive)
18,CCn1nc(-c2cccs2)nc2c(=O)n(C)c(=O)nc1-2,127% (active)
19,O=C(NCC(c1cccnc1)N1CCOCC1)Oc1ccccc1 (stereo not given),2.6% (inactive)
20,CCc1nc(N2CCNCC2)c(C#N)c2c1CSC(C)(C)C2,31.9% (inactive)
21,c1cc2n(c1)-c1c(ccc3c1OCO3)CNC2c1ccc2c(c1)OCO2 (stereo not given),27.4% (inactive)
22,O=C(C(Cc1ccccc1)NS(=O)(=O)c1ccc(F)cc1)N1CCC2(CC1)OCCO2 (stereo not given),10.2% (inactive)
23,O=P1(NC2CCCC2)COc2ccccc2OC1,-11.9% (inactive)
24,O=c1[nH]c(=O)n(C2CCCCCC2)c(O)c1C=NCCCN1CCOCC1,-13.6% (inactive)

row,Structure (SMILES),cytotoxicity
1,CC(C)[C@H]1C(=O)N2CCC[C@H]2[C@]2(O)O[C@](NC(=O)[C@@H]3C=C4c5cccc6[nH]cc(c56)C[C@H]4N(C)C3)(C(C)C)C(=O)N12,-1.3% (inactive)
2,CCCCn1c(N)c(C(=O)OCC2CCCO2)c2nc3ccccc3nc21 (stereo not given),34.2% (inactive)
3,CCCCn1c(=O)c(C(=O)Nc2ccccc2S(N)(=O)=O)c(O)c2ccccc21,-11.7% (inactive)
4,O=P(C(c1ccc2c(c1)OCO2)N1CCOCC1)(N1CCOCC1)N1CCOCC1 (stereo not given),-15.1% (inactive)
5,COc1ccc(C2SCC(=O)Nc3c2c(=O)[nH]n3C2CCCCCC2)cc1 (stereo not given),80.4% (active)
6,Nc1c(C(=O)NCCN2CCOCC2)c2nc3ccccc3nc2n1Cc1ccco1,20.7% (inactive)
7,Cc1ccc(S(=O)(=O)N2CN3CCN(C3)C2)cc1,11.8% (inactive)
8,CCCCn1c(N)c(C(=O)NCCN2CCOCC2)c2nc3ccccc3nc21,-9.3% (inactive)
9,C=Cn1ccnc1P(=S)(c1c(C)nn(-c2ccccc2)c1C)c1nccn1C=C,8.8% (inactive)
10,CCOC(=O)c1c(N)n(Cc2ccco2)c2nc3ccccc3nc12,-13.8% (inactive)
11,CCCCCn1c(=O)c(C(=O)NCc2ccccn2)c(O)c2ccccc21,8.3% (inactive)
12,O=c1c2ccccc2nc(-c2cccs2)n1-c1cnccn1,15.2% (inactive)
13,COc1ccc(-n2c(SC)nc3ccccc3c2=O)cc1,-4.7% (inactive)
14,COc1cccc(OC)c1C1=NCC(=O)Nc2c1oc1ccc(Br)cc21,56.7% (active)
15,O=C1NC(=O)C(CCc2ccncc2)(C2CCCCC2)C(=O)N1,-0.4% (inactive)
16,CC(C)[C@@]1(NC(=O)[C@@H]2C[C@@H]3c4cccc5[nH]cc(c45)C[C@H]3N(C)C2)O[C@@]2(O)[C@@H]3CCCN3C(=O)[C@H](Cc3ccccc3)N2C1=O,77.9% (active)
17,COCCOC(=O)c1c(N)n(Cc2ccco2)c2nc3ccccc3nc12,15.2% (inactive)
18,CCOC(=O)c1ccc(N2C(=O)CC(N3CCC(C#N)(c4ccccc4)CC3)C2=O)cc1 (stereo not given),-11.3% (inactive)
19,CCCNS(=O)(=O)c1ccc(OCC(=O)N2CCN(Cc3ccccc3)CC2)cc1,8% (inactive)
20,COc1ccc(CCNC(=O)c2c(N)n(CCN3CCOCC3)c3nc4ccccc4nc23)cc1,76.9% (active)
21,CCCCn1c(O)c(C=NCCCN(CC)CC)c(=O)[nH]c1=O,6.9% (inactive)
22,COCCOC(=O)c1c(N)n(Cc2ccc(OC)cc2)c2nc3ccccc3nc12,-9.2% (inactive)
23,Cc1ccc2c(c1)C1CN(C)CCC1N2C(=O)c1ccco1 (stereo not given),2.2% (inactive)
24,CC(=NCc1ccc(F)cc1)c1c(O)n(C)c(=O)n(C)c1=O,37.8% (inactive)

row,Structure (SMILES),cytotoxicity
1,COc1ccc2[nH]cc(CCN(C)C)c2c1,19.9% (inactive)
2,CCc1nc2ccccc2c(=O)n1-c1cccc(OC)c1,-14% (inactive)
3,CCCCCCn1c(N)c(C(=O)NCCN2CCOCC2)c2nc3ccccc3nc21,86.3% (active)
4,CSC(=Nc1ccccc1)c1c(O)n(C)c(=O)n(C)c1=O,5.2% (inactive)
5,COc1ccc(C2NCc3ccc4c(c3-n3cccc32)OCO4)cc1OC (stereo not given),3.2% (inactive)
6,CCOc1ccc(-n2c(CC)nc3ccccc3c2=O)cc1,1.5% (inactive)
7,CC(=O)CC(C)(C)n1c[n+](C)nn1,18.4% (inactive)
8,COC(=O)C(O)(c1ccc2c(c1)CCCN2)C(F)(F)F (stereo not given),-24.5% (inactive)
9,O=C(c1csc2c1CCCCC2)N1CCC2(CC1)OCCO2,-9.8% (inactive)
10,CSc1nnc(C2CCNCC2)n1C,-11.4% (inactive)
11,CC(C)CCOC(=O)c1c(N)n(CC2CCCO2)c2nc3ccccc3nc12 (stereo not given),26.1% (inactive)
12,O=P(/C(=N/O)N1CCCCC1)(N1CCOCC1)N1CCOCC1,-3.8% (inactive)
13,c1ccc2c(CCNCc3ccc4c(c3)OCO4)c[nH]c2c1,23.6% (inactive)
14,O=C1CN=C(c2ccccc2)c2oc3ccc(Br)cc3c2N1,-15.6% (inactive)
15,O=C1NC(=O)C2(Cc3ccccc3N3CCCC32)C(=O)N1c1ccccc1 (stereo not given),-2.3% (inactive)
16,CCOC(=O)c1cccc([P+](=O)O)c1,7.5% (inactive)
17,CC(=NCCCN1CCCCC1)c1c(O)n(Cc2ccccc2)c(=O)[nH]c1=O,9.4% (inactive)
18,Cc1ccc(CN2CCN(C)CC2)c(C)c1,14.3% (inactive)
19,O=c1c(C=NCCN2CCNCC2)c(O)n(C2CCCCC2)c(=O)n1C1CCCCC1,95.1% (active)
20,Cc1ccc(CN2CC3CC(C2)c2cccc(=O)n2C3)cc1 (stereo not given),-9.1% (inactive)
21,COc1ccc(Cn2c(N)c(C(=O)NCc3ccco3)c3nc4ccccc4nc32)cc1,75.2% (active)
22,COc1ccc(C2SCC(=O)Nc3c2c(=O)[nH]n3C2CCCCC2)cc1 (stereo not given),-1.2% (inactive)
23,NCCc1c[nH]c2ccc(F)cc12,-7.8% (inactive)
